According to a collection of fitness landscapes (doi:10.1126/science.1257360):
Over roughly 140,000 sequences, “enrichment ratio after two sorts for PhoP signalling” has its median near 0; the highest 2% begin near 11. What follows is part of a selection rich in the highest values, with near analogues and random picks from the rest.

B1: PhoQ; a variant is named by its letters at X, in order, P23837 (parent)
chain: MKKLLRLFFPLSLRVRFLLATAAVVLVLSLAYGMVALIGYSVSFDKTTFRLLRGESNLFYTLAKWENNKLHVELPENIDKQSPTMTLIYDENGQLLWAQRDVPWLMKMIQPDWLKSNGFHEIEADVNDTSLLLSGDHSIQQQLQEVREDDDDAEMTHSVAVNVYPATSRMPKLTIVVVDTIPVELKSSYMVWSWFIYVLSANLLLVIPLLWVAAWWSLRPIEALAKEVRELEEHNRELLNPATTRELTSLVRNLNRLLKSERERYDKYRTTLTDLTHSLKTPLXXLQXXLRSLRSEKMSVSDAEPVMLEQISRISQQIGYYLHRASMRGGTLLSRELHPVAPLLDNLTSALNKVYQRKGVNISLDISPEISFVGEQNDFVEVMGNVLDNACKYCLEFVEISARQTDEHLYIVVEDDGPGIPLSKREVIFDRGQRVDTLRPGQGVGLAVAREITEQYEGKIVAGESMLGGARMEVIFGRQHSAPKDE

Variants of: B1
Assay: enrichment ratio after two sorts for PhoP signalling (ratio (wild type AVST 3.29)); higher = more functional
Conditions: with PhoP (E. coli)

Variant	enrichment ratio
DRAC	≤ 0.25
VPLT	≤ 0.25
GGVS	≤ 0.25
FTAL	0.293
QVGH	15.9
QVTH	≤ 0.25
QVGP	≤ 0.25
LEWI	2.42
LEIV	≤ 0.25
LEEG	≤ 0.25
LEGM	≤ 0.25
LEMG	11.8
LRMM	≤ 0.25
LEMM	11.3
LEWV	11.9
LEGG	≤ 0.25
LEMV	12.9
LEMK	≤ 0.25
LEMS	8.78
FPFR	≤ 0.25
FVFS	≤ 0.25
GEKH	≤ 0.25
QGKV	≤ 0.25
SSGP	≤ 0.25
EPLM	≤ 0.25

Variant	enrichment ratio
ALDK	≤ 0.25
TQNV	14.2
TQQT	6.08
TQLC	13.1
TQWT	0.56
NQLC	≤ 0.25
IQNV	≤ 0.25
TQAT	12.7
TQAH	13.3
WQLC	≤ 0.25
NQAH	≤ 0.25
EQNV	≤ 0.25
IQAH	≤ 0.25
MGKS	≤ 0.25
INSM	0.298
IPGV	≤ 0.25
PQPN	≤ 0.25
FQNC	≤ 0.25
NNRL	≤ 0.25
EKQI	≤ 0.25
RWFN	≤ 0.25
NWQL	≤ 0.25
VDAW	≤ 0.25
RNYN	≤ 0.25
FRWR	≤ 0.25

Variant	enrichment ratio
WYYY	≤ 0.25
TQNI	≤ 0.25
TQNS	12.8
TQAD	11.6
TQRA	≤ 0.25
LAAD	≤ 0.25
TQET	≤ 0.25
TQAA	3.31
TQNY	6.18
TQNW	≤ 0.25
TQLS	17.6
TQNT	15.4
TQLQ	5.05
PAWD	≤ 0.25
SEAL	7.85
GSHA	≤ 0.25
AKYV	≤ 0.25
FLDC	≤ 0.25
ANKM	≤ 0.25
TAGV	5.24
ICLI	5.89
FVAK	≤ 0.25
FELQ	8.46
IHIG	≤ 0.25
TQMT	14.6

Variant	enrichment ratio
TQLA	4.57
TQRH	≤ 0.25
TQKH	≤ 0.25
EQMT	≤ 0.25
TQLT	18.8
FQMT	≤ 0.25
TQNH	16.3
TQLK	4.42
NNDT	≤ 0.25
FCNF	≤ 0.25
MPFQ	≤ 0.25
RPVE	≤ 0.25
VATR	≤ 0.25
FKHE	≤ 0.25
YRPV	≤ 0.25
VMPF	≤ 0.25
AQGT	3.18
ASAL	11.7
AQAL	18.4
AKAL	11.1
VRAL	≤ 0.25
GVAL	1.02
AHAL	≤ 0.25
FSAL	0.667
NVAL	≤ 0.25

Variant	enrichment ratio
MVAL	11.3
KSAL	≤ 0.25
TSAL	13
GNDN	0.537
LWNG	≤ 0.25
QKPR	≤ 0.25
NSMN	≤ 0.25
RATG	≤ 0.25
MKAL	4.45
NMAL	≤ 0.25
AMAL	11.3
MMAL	13.5
TMAL	14
DMAL	≤ 0.25
VLAL	0.925
FCAL	≤ 0.25
KMAL	≤ 0.25
MCAL	13.5
MFAL	≤ 0.25
KCAL	≤ 0.25
HHKF	≤ 0.25
ICEL	≤ 0.25
LEWF	≤ 0.25
GLPR	≤ 0.25
LWEC	≤ 0.25

Variant	enrichment ratio
YYHC	≤ 0.25
QESC	5.96
NESC	≤ 0.25
NEHC	≤ 0.25
TEEC	12.4
HPEC	≤ 0.25
TESC	13.3
TEHC	22.1
KSYC	≤ 0.25
YTYC	≤ 0.25
TEYC	12.6
YRVI	≤ 0.25
ETQT	≤ 0.25
GDCV	1.12
HWFI	≤ 0.25
VAGY	1.53
NQGE	≤ 0.25
YYNI	≤ 0.25
MCMI	4.33
IAKS	≤ 0.25
NMWR	≤ 0.25
KAQY	≤ 0.25
TEPC	≤ 0.25
TENK	5.62
TETC	24.3

Variant	enrichment ratio
PWAR	≤ 0.25
SIGE	16.9
SIMI	17.4
STMI	14.9
LWMI	≤ 0.25
KYGE	≤ 0.25
SIWI	≤ 0.25
QDFA	≤ 0.25
SPMI	≤ 0.25
SWMI	≤ 0.25
KYMI	≤ 0.25
SRGE	≤ 0.25
QEMI	65.2
WVYV	≤ 0.25
RSYE	≤ 0.25
DIVY	≤ 0.25
VANA	≤ 0.25
RKTG	≤ 0.25
ECNY	≤ 0.25
LALQ	1.26
TKVS	7.5
WIVS	≤ 0.25
AIVS	12.6
AAVS	≤ 0.25
AKVS	13.5

Variant	enrichment ratio
AHVS	≤ 0.25
YWKL	≤ 0.25
HFDQ	≤ 0.25
TNQV	47.4
TNVA	≤ 0.25
TNWR	≤ 0.25
TNHI	≤ 0.25
TNMH	15.7
TNCV	10
MNNV	≤ 0.25
MNQV	≤ 0.25
TNCH	≤ 0.25
TNMI	11.7
TNMG	≤ 0.25
TNNV	13.4
TTFC	≤ 0.25
IGNC	≤ 0.25
NNDF	≤ 0.25
KDQI	≤ 0.25
WTKG	≤ 0.25
KNQF	≤ 0.25
FFRV	≤ 0.25
IYFT	≤ 0.25
ECCW	≤ 0.25
SVDL	1.56

Variant	enrichment ratio
WHFP	≤ 0.25
TNIV	≤ 0.25
TNMS	4.8
TNMV	12.6
KYGA	≤ 0.25
KYMA	≤ 0.25
STMA	4.9
SRGA	≤ 0.25
SEMA	13.6
SEGA	12
ALVP	≤ 0.25
HAVN	≤ 0.25
FQPY	≤ 0.25
AEWV	≤ 0.25
AESI	25.1
AWCD	≤ 0.25
AEGL	1.47
AEES	≤ 0.25
QECD	≤ 0.25
AEPL	≤ 0.25
AECD	17
AESR	3.86
AECL	20.9
AESH	1.31
AECV	21.4

Variant	enrichment ratio
DTCP	≤ 0.25
FCNA	≤ 0.25
VDPQ	≤ 0.25
GHKH	≤ 0.25
IWMV	≤ 0.25
MRYG	≤ 0.25
VCGI	≤ 0.25
VANS	≤ 0.25
KPRL	≤ 0.25
AECQ	30.9
AIIF	≤ 0.25
AECI	4.88
AECK	≤ 0.25
AECG	≤ 0.25
ADIF	≤ 0.25
AEIF	18.6
AECS	39.5
AECP	≤ 0.25
AECA	42.4
RMEF	≤ 0.25
THRH	≤ 0.25
LFGG	≤ 0.25
SVRY	≤ 0.25
VDCR	≤ 0.25
PYWQ	≤ 0.25

Variant	enrichment ratio
SCIE	≤ 0.25
KCCQ	≤ 0.25
SCWM	≤ 0.25
SCNE	≤ 0.25
SCCK	14.3
SCIL	0.31
SCKQ	≤ 0.25
SCVL	1.96
SCCI	9.92
SCCQ	13.2
SCCE	13.9
SCCL	18.7
QNII	≤ 0.25
YSFC	≤ 0.25
QFDM	≤ 0.25
MRHI	≤ 0.25
SCCG	14.3
SCNL	0.751
SCGL	13.6
SCRM	≤ 0.25
SCGG	11.1
SCTM	17.9
KYGL	≤ 0.25
KCCG	≤ 0.25
SCGM	9.65

Variant	enrichment ratio
IPCK	≤ 0.25
NTGH	≤ 0.25
VHAE	≤ 0.25
RFHG	≤ 0.25
GDAF	≤ 0.25
THIS	≤ 0.25
SATC	5.33
SATD	≤ 0.25
AHTY	≤ 0.25
HATY	≤ 0.25
SSLI	18.9
SFLI	0.615
AETY	16
AITY	3.48
NNTY	≤ 0.25
SSDK	≤ 0.25
SATS	14.2
TMTY	12.9
IYRF	≤ 0.25
VMFP	≤ 0.25
EPNR	≤ 0.25
LVNK	≤ 0.25
AYMN	≤ 0.25
SQGS	7.13
NISG	≤ 0.25

Variant	enrichment ratio
NDHH	≤ 0.25
KYTY	≤ 0.25
TSAY	11.6
SQTY	8.07
MMTY	≤ 0.25
TSTY	11.6
DHTY	≤ 0.25
TQTY	17.5
FQTY	≤ 0.25
FSAY	≤ 0.25
KSAY	0.715
SITY	12.7
LCTY	≤ 0.25
